# From the supplement of paper PMC10849652
# About 8,800 targets were measured; listed, in parts, are those with a hit and a random draw of the rest. About 0.5% of all pairs of compound and target were hits. A number with no mark means an inactive call.
# Columns and labels:
# Experiment in all cases: log2 fold change, soluble protein after heating vs DMSO (PISA); higher = thermal stabilisation; K562 lysate, 10 uM; active = over 0.2 and 3.5 SD of the protein, either way, in both replicates (recomputed)
# [1] = compound: C1=CC=C(C=C1)[C@H](COC2=CC3=C(C=C2)NC(=O)N3)NC(=O)C4=CC=CN(C4=O)CC5=CC(=C(C=C5)F)F
# How it was run: (§1)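 Values give the log-two fold change in thermal stability against solvent controls, from duplicates. Crude K562 extract at 1 mg/mL protein, made by dounce homogenisation in PBS pH 7.4 with 1 mM MgCl2, was treated with 10 μM compound for 30 min. After 3 min heating across 48°C-58°C, aliquots were pooled, adjusted to 0.5% NP-40 at 4°C and centrifuged at 21,000xg for 90 min. The supernatant was measured by TMTpro 16plex LC-MS/MS with channel sums equalised.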
# [2] = compound: CC1=C(SC2=C1C(=N[C@H](C3=NN=C(N32)C)CC(=O)N)C4=CC=C(C=C4)Cl)C
# How it was run: as §1
# [3] = compound: CC1=C2C(=CC=C1)N=C(N(C2=O)C3=CC=CC=C3C)CN4C=NC5=C(N=CN=C54)N
# How it was run: as §1
# [4] = compound: c1ccc([C@@H]2C[C@H]2NC2CCNCC2)cc1
# How it was run: as §1
# [5] = compound: Cc1sc2c(c1C)C(c1ccc(Cl)cc1)=N[C@@H](CC(=O)OC(C)(C)C)c1nnc(C)n1-2
# How it was run: as §1
# Sequence of UniProt O95149 (O95149 whole entry, looked up): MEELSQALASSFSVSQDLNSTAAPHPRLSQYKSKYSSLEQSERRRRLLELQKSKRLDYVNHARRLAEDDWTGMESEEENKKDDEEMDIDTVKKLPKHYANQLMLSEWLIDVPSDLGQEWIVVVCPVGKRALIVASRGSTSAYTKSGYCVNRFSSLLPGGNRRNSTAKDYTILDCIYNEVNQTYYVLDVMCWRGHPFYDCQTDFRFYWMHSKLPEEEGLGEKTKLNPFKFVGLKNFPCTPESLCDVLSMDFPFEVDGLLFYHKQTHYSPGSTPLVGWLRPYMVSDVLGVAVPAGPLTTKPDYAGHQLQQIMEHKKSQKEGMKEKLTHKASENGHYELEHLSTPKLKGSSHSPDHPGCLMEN
# Sequence of UniProt Q96BD0 (Q96BD0 whole entry, looked up): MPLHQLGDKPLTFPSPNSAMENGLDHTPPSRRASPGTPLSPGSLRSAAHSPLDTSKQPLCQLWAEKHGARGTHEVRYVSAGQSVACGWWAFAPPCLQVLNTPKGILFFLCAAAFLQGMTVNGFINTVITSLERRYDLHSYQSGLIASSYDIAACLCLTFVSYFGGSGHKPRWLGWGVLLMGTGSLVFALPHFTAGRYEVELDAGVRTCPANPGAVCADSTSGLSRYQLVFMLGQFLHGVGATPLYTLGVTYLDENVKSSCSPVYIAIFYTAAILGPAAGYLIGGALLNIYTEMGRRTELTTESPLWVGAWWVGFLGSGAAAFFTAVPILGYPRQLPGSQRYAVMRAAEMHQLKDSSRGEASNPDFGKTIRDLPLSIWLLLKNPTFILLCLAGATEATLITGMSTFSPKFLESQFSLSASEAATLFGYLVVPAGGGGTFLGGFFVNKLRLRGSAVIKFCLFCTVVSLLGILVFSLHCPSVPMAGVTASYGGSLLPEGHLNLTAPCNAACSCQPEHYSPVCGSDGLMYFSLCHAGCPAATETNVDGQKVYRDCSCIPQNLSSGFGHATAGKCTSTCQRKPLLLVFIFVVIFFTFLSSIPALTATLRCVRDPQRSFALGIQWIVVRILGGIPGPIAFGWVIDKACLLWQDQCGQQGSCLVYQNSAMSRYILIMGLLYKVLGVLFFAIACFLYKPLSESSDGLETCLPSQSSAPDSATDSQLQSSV
# Sequence of UniProt Q13309 (Q13309 whole entry, looked up): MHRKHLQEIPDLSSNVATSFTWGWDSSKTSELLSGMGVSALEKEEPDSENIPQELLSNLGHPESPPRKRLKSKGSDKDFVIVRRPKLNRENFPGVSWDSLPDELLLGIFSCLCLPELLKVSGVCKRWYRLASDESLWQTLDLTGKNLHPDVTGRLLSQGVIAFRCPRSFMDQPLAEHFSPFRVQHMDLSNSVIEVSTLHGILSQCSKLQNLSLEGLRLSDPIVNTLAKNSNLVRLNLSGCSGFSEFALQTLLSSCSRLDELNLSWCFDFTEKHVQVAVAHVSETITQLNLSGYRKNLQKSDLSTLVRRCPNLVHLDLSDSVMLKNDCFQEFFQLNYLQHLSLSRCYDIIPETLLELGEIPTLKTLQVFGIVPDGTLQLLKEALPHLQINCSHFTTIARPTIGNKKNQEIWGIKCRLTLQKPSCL
# Sequence of UniProt Q8TCT8 (Q8TCT8 whole entry, looked up): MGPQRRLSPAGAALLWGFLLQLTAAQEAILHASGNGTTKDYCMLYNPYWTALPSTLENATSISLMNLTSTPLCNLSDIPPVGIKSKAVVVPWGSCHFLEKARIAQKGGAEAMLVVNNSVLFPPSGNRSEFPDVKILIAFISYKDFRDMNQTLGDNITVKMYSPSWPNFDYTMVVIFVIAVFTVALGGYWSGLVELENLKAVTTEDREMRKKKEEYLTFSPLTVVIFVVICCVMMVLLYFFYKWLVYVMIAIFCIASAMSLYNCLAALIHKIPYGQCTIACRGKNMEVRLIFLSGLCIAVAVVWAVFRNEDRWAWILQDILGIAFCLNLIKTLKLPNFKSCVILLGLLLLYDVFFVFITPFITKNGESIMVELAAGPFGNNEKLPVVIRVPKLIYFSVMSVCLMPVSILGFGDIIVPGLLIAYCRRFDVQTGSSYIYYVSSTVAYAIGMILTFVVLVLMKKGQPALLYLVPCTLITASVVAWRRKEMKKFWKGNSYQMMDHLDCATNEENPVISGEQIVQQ
# Sequence of UniProt Q8N196 (Q8N196 whole entry, looked up): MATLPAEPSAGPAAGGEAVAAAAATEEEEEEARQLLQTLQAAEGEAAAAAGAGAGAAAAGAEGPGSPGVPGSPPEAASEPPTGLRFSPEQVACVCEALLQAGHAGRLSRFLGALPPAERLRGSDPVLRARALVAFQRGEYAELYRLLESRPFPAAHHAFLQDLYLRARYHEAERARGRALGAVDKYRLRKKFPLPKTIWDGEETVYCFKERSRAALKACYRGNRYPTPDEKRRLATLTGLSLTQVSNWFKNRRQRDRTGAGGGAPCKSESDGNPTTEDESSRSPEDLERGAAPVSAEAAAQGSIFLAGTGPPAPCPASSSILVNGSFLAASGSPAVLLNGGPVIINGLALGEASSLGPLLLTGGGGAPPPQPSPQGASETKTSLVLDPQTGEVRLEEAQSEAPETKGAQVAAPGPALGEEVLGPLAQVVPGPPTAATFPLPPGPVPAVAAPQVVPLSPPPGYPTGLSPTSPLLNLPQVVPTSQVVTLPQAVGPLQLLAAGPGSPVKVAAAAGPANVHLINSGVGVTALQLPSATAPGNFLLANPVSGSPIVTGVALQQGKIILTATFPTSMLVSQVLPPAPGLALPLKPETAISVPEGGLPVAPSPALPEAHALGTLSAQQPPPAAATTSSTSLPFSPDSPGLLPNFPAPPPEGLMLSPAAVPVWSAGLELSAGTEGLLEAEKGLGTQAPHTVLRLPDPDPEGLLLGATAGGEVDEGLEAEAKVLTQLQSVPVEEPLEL
# Sequence of UniProt O95793 (O95793 whole entry, looked up): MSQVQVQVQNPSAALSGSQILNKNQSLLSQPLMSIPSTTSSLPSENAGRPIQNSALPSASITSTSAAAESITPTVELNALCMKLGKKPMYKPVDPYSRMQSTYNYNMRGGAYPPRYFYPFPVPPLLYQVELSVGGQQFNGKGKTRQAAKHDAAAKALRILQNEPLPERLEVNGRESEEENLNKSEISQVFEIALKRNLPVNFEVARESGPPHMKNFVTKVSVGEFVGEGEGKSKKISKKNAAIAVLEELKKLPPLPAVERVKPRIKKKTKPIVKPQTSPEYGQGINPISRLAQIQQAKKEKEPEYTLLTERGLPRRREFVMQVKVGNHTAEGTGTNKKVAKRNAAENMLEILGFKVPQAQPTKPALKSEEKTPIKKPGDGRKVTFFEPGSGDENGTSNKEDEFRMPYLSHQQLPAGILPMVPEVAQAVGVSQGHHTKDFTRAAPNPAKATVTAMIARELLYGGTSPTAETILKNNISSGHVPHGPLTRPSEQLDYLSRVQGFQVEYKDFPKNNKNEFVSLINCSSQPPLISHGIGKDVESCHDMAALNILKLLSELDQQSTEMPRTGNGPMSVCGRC
# Sequence of UniProt P12931 (P12931 whole entry, looked up): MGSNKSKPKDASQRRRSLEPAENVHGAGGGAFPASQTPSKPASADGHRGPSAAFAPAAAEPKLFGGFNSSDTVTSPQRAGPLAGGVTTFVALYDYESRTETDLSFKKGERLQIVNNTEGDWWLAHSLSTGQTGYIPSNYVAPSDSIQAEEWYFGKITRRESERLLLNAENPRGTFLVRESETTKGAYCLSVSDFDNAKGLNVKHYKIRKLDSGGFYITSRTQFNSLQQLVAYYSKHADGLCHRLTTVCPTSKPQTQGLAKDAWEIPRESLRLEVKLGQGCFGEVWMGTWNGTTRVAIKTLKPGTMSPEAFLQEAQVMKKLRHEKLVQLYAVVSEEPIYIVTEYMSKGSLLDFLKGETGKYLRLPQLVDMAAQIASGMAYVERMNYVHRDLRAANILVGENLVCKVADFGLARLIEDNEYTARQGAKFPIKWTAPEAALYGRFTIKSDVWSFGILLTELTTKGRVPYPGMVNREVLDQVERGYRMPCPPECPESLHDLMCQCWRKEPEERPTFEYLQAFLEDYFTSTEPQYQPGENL
# Sequence of UniProt Q15544 (Q15544 whole entry, looked up): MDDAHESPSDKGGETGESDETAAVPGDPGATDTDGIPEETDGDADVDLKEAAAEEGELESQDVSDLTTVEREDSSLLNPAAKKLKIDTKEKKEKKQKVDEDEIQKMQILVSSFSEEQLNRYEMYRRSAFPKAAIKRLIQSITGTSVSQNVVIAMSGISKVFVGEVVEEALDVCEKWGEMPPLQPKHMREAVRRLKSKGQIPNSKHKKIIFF
# Sequence of UniProt Q9H668 (Q9H668 whole entry, looked up): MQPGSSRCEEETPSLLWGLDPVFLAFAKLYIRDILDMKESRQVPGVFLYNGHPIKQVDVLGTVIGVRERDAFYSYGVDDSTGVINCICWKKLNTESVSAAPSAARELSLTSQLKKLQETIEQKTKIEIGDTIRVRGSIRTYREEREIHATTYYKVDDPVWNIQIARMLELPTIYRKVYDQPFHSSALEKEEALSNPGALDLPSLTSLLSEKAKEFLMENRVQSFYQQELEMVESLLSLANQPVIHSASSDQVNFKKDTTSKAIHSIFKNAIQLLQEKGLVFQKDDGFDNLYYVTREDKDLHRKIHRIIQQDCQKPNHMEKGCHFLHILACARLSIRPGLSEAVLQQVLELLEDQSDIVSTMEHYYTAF
# Sequence of UniProt Q13487 (Q13487 whole entry, looked up): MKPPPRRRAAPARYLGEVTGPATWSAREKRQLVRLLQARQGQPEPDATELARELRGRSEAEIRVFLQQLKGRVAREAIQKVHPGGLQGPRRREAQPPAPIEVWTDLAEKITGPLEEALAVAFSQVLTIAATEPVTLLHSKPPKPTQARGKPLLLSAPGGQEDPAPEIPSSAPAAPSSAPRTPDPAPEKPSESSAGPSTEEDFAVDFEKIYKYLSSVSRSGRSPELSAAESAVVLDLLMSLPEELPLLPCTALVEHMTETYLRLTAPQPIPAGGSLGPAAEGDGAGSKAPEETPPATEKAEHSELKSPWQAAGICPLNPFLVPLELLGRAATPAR
# Sequence of UniProt B2RUZ4 (B2RUZ4 whole entry, looked up): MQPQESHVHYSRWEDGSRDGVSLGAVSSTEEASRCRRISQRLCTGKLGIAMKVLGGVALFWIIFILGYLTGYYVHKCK
Target,log2 fold change [1],log2 fold change [2],log2 fold change [3],log2 fold change [4],log2 fold change [5]
STN1 (UniProt Q9H668),-0.125,0.073,-0.115,-0.049,
SHB (UniProt Q15464),,,,0.086,0.033
SKP2 (UniProt Q13309),,,-0.015,0.001,-0.003
SLC12A6 isoform 2 (UniProt Q9UHW9),,,,,-0.179
TARDBP (UniProt K7EN94),,,0.319,,
SIN3B (UniProt O75182),,,-0.129,0.052,
SLCO4A1 (UniProt Q96BD0),0.203,-0.372,,-0.013,
STK38L (UniProt Q9Y2H1),,,,,-0.031
SHC1 (UniProt P29353),,,,0.201,
SNAPC2 (UniProt Q13487),0.107,0.302,,0.004,0.101
TAF11 (UniProt Q15544),,,0,-0.073,-0.16
SLC35A3 isoform 2 (UniProt Q9Y2D2),,,0.008,-0.57,
STK26 isoform 3 (UniProt Q9P289),,,,,0.166
SMARCA4 isoform 4 (UniProt P51532),,,,0.131,-0.007
STK17B (UniProt O94768),,,,,-0.029
SNAP23 isoform 2 (UniProt O00161),,,0.045,-0.038,
SLC25A36 (UniProt Q96CQ1),,,0.013,0,0.035

Target,log2 fold change [1],log2 fold change [2],log2 fold change [3],log2 fold change [4],log2 fold change [5]
STAR (UniProt P49675),,,0.048,-0.028,-0.077
SSX5 isoform 2 (UniProt O60225),0.022,0.03,-0.157,-0.253,
SMIM1 (UniProt B2RUZ4),0.053,-0.054,,-0.028,
SLC40A1 (UniProt Q9NP59),,,0.013,-0.205,-0.107
SRC isoform 2 (UniProt P12931),-0.052,-0.412 (active),,0.017,-0.105
SLC30A6 isoform 2 (UniProt Q6NXT4),0.033,-0.046,0.116,-0.059,
SZT2 (UniProt Q5T011),-0.285,-0.066,,0.105,-0.148
STAU1 isoform 3 (UniProt O95793),0.19,0.043,,0.081,
SLC22A18 (UniProt Q96BI1),0.07,0.048,-0.036,-0.088,
STK17A (UniProt Q9UEE5),,,,0.148,
SMPD2 (UniProt O60906),,,,-0.05,-0.244
SNRPD2 (UniProt K7EJB5),,,0.024,,-0.047
SPPL2A (UniProt Q8TCT8),-0.148,0.118,0.087,0.098,
SLC41A1 (UniProt Q8IVJ1),,,,-0.016,
SIX5 (UniProt Q8N196),-0.011,0.034,,0.209,-0.037
SNUPN (UniProt O95149),-0.013,-0.018,0.047,-0.02,
